Results: ChEMBL document CHEMBL3988442, “University of Dundee, Small-Polar-MMV Screening Library” (2021)
Hit rate of the full screen: of about 69,000 compounds, about 950 (1.4%) showed an effect of 50% or more. Only a selection was taken, and strong results are over-represented in it overall.

system: Mycobacterium tuberculosis; test: Cornell M. t heat shock assay; assay type: functional, organism-based; set-up: dose or concentration left out as unconfirmed; further: in the data most compounds retested in dose-response had high values

Row | Structure (SMILES) | Percent Effect [%]
1 | CCN1CCN(C(=O)Cn2nc(C(F)(F)F)c(Br)c2C2CC2)CC1 | -4.049
2 | COc1ccccc1CN1CC(O)CN(S(=O)(=O)C(C)C)CC1=O (stereo not drawn) | 61.24
3 | Cc1csc(NC(=O)c2cnc(C3CCCN(C)C3)cn2)n1 (stereo not drawn) | 23.5
4 | c1ccc(COC2CCN(c3cncc(-n4cccn4)n3)CC2)cc1 | 53.35
5 | CC(C)Nc1nc(N2CCCC2)nc2c1CN(C)CC2 | 4.665
6 | c1ccc2nc(CN3CCCC3c3noc(C4CC4)n3)ccc2c1 (stereo not drawn) | 108.9
7 | Cc1cccc(CN2CCCC3(CCC(=O)N3CCN(C)C)CC2)n1.O=C(O)C(F)(F)F.O=C(O)C(F)(F)F (stereo not drawn) | -9.93
8 | Cc1c(CN2CCc3nc4sccc4c(=O)n3CC2)cnn1C.Cl | -11.07
9 | c1ccc(-c2cc(CN3CCCC(Cn4cncn4)C3)on2)cc1 (stereo not drawn) | -1.952
10 | O=C(c1c[nH]c(=O)c(Cl)c1)N1C[C@@H]2CC[C@H](C1)N(CC1CCC1)C2 | -23.49
11 | Cn1cnc(S(=O)(=O)N2C[C@@H]3CC[C@H](C2)N(Cc2ccccn2)C3)c1 | 7.06
12 | O=C(O)C(F)(F)F.O=C(c1ccco1)N1CCCC2(CCN(c3nncs3)C2)C1 (stereo not drawn) | 42.37
13 | c1ccc2c(c1)CCN(c1ncnc3sc4c(c13)CCNC4)C2 | 12.7
14 | Nc1cc(N2CCCC(COc3ccc(F)cc3)C2)nc(N)n1 (stereo not drawn) | 0.7864
15 | CN1CCC(CNC(=O)c2cccc(C(F)(F)F)c2)c2ccccc21 (stereo not drawn) | 80.18
16 | CCN(CC)C(=O)CSc1nnc(CCNC(=O)OC(C)(C)C)o1 | 3.451
17 | CN1CCCC1c1cccc(Cc2ccccc2F)n1 (stereo not drawn) | 69.94
18 | O=C(O)C(F)(F)F.c1cnc(N2CCO[C@H]3[C@H](OCC4CC4)CC[C@@H]32)nc1 | 10.71
19 | CC(C)Cc1cc(C(=O)NC(C)(C)CN2CCCCCC2)on1 | 72.52
20 | C[C@H](NC(=O)OC(C)(C)C)c1nnc(S(=O)(=O)Cc2cccc(F)c2)o1 | -6.703
21 | CNC(=O)NCC1CCC2(CCN(C(=O)c3cccnc3)CC2)CO1.O=C(O)C(F)(F)F (stereo not drawn) | 9.868
22 | Fc1ccccc1-c1nc(CNCCn2cccn2)cs1 | 20.44
23 | Cc1ccc(C(=O)N2CCC3(CC2)COC(COc2cccnc2)C3)o1.O=C(O)C(F)(F)F (stereo not drawn) | -31.88
24 | CCc1cc(N(C)Cc2ccno2)n2nc(C)c(C)c2n1 | 27.53

Row | Structure (SMILES) | Percent Effect [%]
25 | O=C(CCC1CCCO1)NCCCO (stereo not drawn) | -7.133
26 | CCc1nnc(CN(C)c2nc(C3CCCC3)nc3c2cnn3C)o1 | -3.006
27 | Cc1cc(C)n(CCCn2cncc2-c2ccc3c(c2)CC(C)N3C)n1.Cl (stereo not drawn) | 79.43
28 | CCN(CC)c1ccc(NS(=O)(=O)c2cccnc2)cn1 | 61.96
29 | O=C(O)C(F)(F)F.O=C(O)C(F)(F)F.O=C(O)C(F)(F)F.c1cncc(CN2CC[C@@H]3O[C@H](COCCN4CCCC4)CC[C@@H]32)c1 | -18.74
30 | CCN1CCC2(CCN(Cc3ccc(OC)cc3)CC2)C1=O.O=C(O)C(F)(F)F | -24.62
31 | CC(=O)N1N=C(c2ccccc2)OC1C(=O)NCCC1=CCCCC1 (stereo not drawn) | -12.6
32 | CCc1c(C)sc2ncnc(N3CC[C@@H](N4CCC(O)CC4)[C@H](O)C3)c12 | 10.29
33 | I.c1cc2c(cc1C1(CNC3=NCCN3)CCCC1)OCCO2 | -5.173
34 | Cc1nc(CN2CCc3nc(NC(C)C)nc(C)c3C2)cs1 | 99.63
35 | Cc1ncc(CNC(C)(C)CO)c2cc(C(=O)c3ccc(Br)cc3)oc12 | 39.89
36 | Cc1nc(-c2ccc(CNS(=O)(=O)N(C)C)cc2)ccc1C(N)=O | 10.37
37 | Cn1cncc1C(=O)N1CCOC2(COCCN(CC3CC3)C2)C1.O=C(O)C(F)(F)F (stereo not drawn) | 41.2
38 | Cc1cnccc1-c1cnn(CCNC(=O)c2cccnc2)c1C1CC1.Cl | -20.8
39 | CN(C)c1nc2c(c(N(C)Cc3n[nH]c4c3CCCCC4)n1)CCNC2 | 76.86
40 | Cc1nn(C)c(Cl)c1C1CCCN1C(=O)c1ccc(C(N)=O)cn1 (stereo not drawn) | -15.15
41 | Cc1nnc(CSc2n[nH]c(-c3ccccn3)n2)o1 | 13.15
42 | COCCn1cncc1CN1CCCC(C(=O)Cc2ccccc2)C1 (stereo not drawn) | 2.668
43 | Cc1ccc(N2Cc3cnn(C)c3C(COCC3CC3)C2)nn1.O=C(O)C(F)(F)F.O=C(O)C(F)(F)F (stereo not drawn) | 49.24
44 | CCN1Cc2cc(OC)ccc2N(CC(C)(C)O)CCC1=O | -11.62
45 | Cn1cc(N2CCC3(CCCN(Cc4ccc(F)cc4)C3)C2=O)cn1.O=C(O)C(F)(F)F (stereo not drawn) | -14.44
46 | CCc1ccsc1C(=O)N1CCN(CC(O)CC)CC1 (stereo not drawn) | 21.24
47 | Cc1c(C(=O)NC2=NCCS2)cnn1-c1ccc(Cl)cc1 | 22.26
48 | CNC(=O)c1cc2c(nc1NCC1CC1)CCN(CC1CC1)CC2.O=C(O)C(F)(F)F.O=C(O)C(F)(F)F | -24.38

Row | Structure (SMILES) | Percent Effect [%]
49 | CC1(C)CC(N(Cc2cccnc2)Cc2cccc(F)c2)CC(C)(C)N1.O=C(O)CC(O)(CC(=O)O)C(=O)O | -20.05
50 | NC(=O)C1CCN(C(=O)Cc2cnc(-c3c(Cl)cccc3Cl)s2)CC1 | 65.47
51 | CN1CCOC(CNCc2csc(C3CCCCC3)n2)C1 (stereo not drawn) | -18.06
52 | COCCN1CCc2c(cnc(-c3ccoc3)c2C(=O)O)C1.O=C(O)C(F)(F)F | -43.35
53 | CCOCCNc1nc(C2CCCC2)nc2c1cnn2C | 10.38
54 | Cc1nc(NCc2noc(C3CCCO3)n2)c2sccc2n1 (stereo not drawn) | -5.869
55 | O=C(O)C(F)(F)F.O=C(O)C(F)(F)F.O=C(O)C(F)(F)F.c1cncc(CN2CCC3(COCCN(C4CCOCC4)C3)C2)c1 (stereo not drawn) | -18.23
56 | Cl.Cl.c1cnc(NCc2cncc3c2CCN(CC2CC2)C3)nc1 | -5.572
57 | COc1cccc(-c2nc(CNCCCn3cccn3)cs2)c1 | 37.34
58 | Cc1cnn(CC2CCCCN2Cc2nccn2CC(F)(F)F)c1 (stereo not drawn) | 52.97
59 | O=C(Nc1ccc(N2CCCC2)nc1)N1CCc2ccccc2C1 | 58.68
60 | CCC1=N[C@@]2(CC[C@@H]3CN(CC4CC4)C[C@@H]32)C(=O)N1C.O=C(O)C(F)(F)F | 5.845
61 | Cc1ccc(CN2Cc3ccccc3O[C@]3(CC[C@H](CO)CC3)C2)o1.Cl | -44.64
62 | CC(C)c1cc(C(=O)N2CCCC(n3cncn3)C2)n[nH]1 (stereo not drawn) | -20.76
63 | CC(C)NC(=O)c1sc2ccccc2c1[C@H]1CC[C@H](CN)CC1.Cl | 6.071
64 | O=C(O)C(F)(F)F.O=C(c1ncccn1)N1CCC2(CC1)COC(COc1ccccn1)C2 (stereo not drawn) | -42.8
65 | Cc1cc(C)c(CNC(=O)NCCNc2cnccn2)c(=O)[nH]1 | -7.276
66 | CCn1ccnc1CNCc1ccc(C)cc1OC(C)(C)C | 55.22
67 | Cc1cccc(CN2CCC3(CCN(c4ncccn4)C3)C2=O)c1 (stereo not drawn) | -17.59
68 | Cn1nc(COc2cccnc2)c2c1CCN(c1cnccn1)C2.O=CO.O=CO | 1.293
69 | O=C(N1CCCC1)N1CCO[C@H]2[C@@H](Oc3ccccn3)CC[C@@H]21.O=C(O)C(F)(F)F | 0.1764
70 | O=C1N(Cc2ccc(F)c(F)c2)CCCC12CCN(C1CCSCC1)C2 (stereo not drawn) | 39.79
71 | Cc1ncsc1CN1C[C@H](C(=O)NCC2CC2)[C@@H]2CCO[C@@H]2C1.O=C(O)C(F)(F)F | -4.533
72 | CNC(=O)CN1CCOCC2(CCCN(Cc3ccc(F)cc3)C2)C1.O=C(O)C(F)(F)F.O=C(O)C(F)(F)F (stereo not drawn) | -6.144

Row | Structure (SMILES) | Percent Effect [%]
73 | Cc1cc(C(=O)N2CCN(c3nc4c(F)cccc4s3)CC2)no1 | 70.89
74 | O=C(O)C(F)(F)F.c1ccc(N2CCC3(CCCN(c4ncccn4)C3)C2)nc1 (stereo not drawn) | -26.18
75 | Cc1ccc(C(=O)N2CCC3(CC2)CC(N2CCOCC2)C3)cc1.O=C(O)C(F)(F)F | 4.537
76 | COc1ccccc1C(=O)N1CCOC2(CCCN(C(C)=O)C2)C1 (stereo not drawn) | 71.6
77 | O=C(O)C(F)(F)F.c1cc(COC[C@H]2CCC[C@]23CNCCO3)ccn1 | 31.7
78 | COc1ccc(CN2CCc3nc(C4CCCCN4C)ncc3C2)cc1 (stereo not drawn) | 25.26
79 | Cc1noc(C)c1CN1CCN(C(=O)CCn2cncn2)CC1 | -3.616
80 | O=C(O)C(F)(F)F.O=C(O)C(F)(F)F.O=C(O)C(F)(F)F.c1ccc(CN2CC[C@@H]3O[C@@H](COCCN4CCCC4)CC[C@@H]32)nc1 | -2.857
81 | O=C(NCCOCCO)c1cccnc1Oc1ccc(Cl)cc1 | 43.92
82 | COc1ncc(CN(CCN(C)C)Cc2ccc(C)s2)cn1 | -3.645
83 | CSc1nc(N)c2c(n1)N=C1COC(O)=C1C2c1cccc(O)c1 (stereo not drawn) | 4.116
84 | Cc1ccc(CNC(CN2CCN(C)CC2)c2ccccc2)cc1 (stereo not drawn) | 5.608
85 | CC(C)NC(=O)CCC(=O)N1CCC(c2noc3cc(F)ccc23)CC1 | 74.12
86 | Cl.O=C(CN1CCCC1=O)N1CCC(O)(Cn2ccc3ccncc32)CC1 | 9.776
87 | CC(C)CCN1C[C@H]2C[C@H](C(=O)NCC(C)C)[C@@H](C1)O2.O=C(O)C(F)(F)F | 22.63
88 | O=C(NC[C@]12COC[C@H]1CN(Cc1nccs1)C2)c1cscn1.O=C(O)C(F)(F)F | 1.78
89 | CC(C)c1cc(=O)[nH]c(-n2nc(C3CC3)cc2N)n1 | 103
90 | CN(Cc1ccccc1)C(=O)CS(=O)(=O)Cc1ccc(Cl)c(Cl)c1 | 47.42
91 | OC1(CN2CCOC(CNc3cccnn3)C2)CCCCC1 (stereo not drawn) | 9.895
92 | Cc1cc(-c2cnn(CCNC(=O)C3CC3)c2C2CC2)on1 | -1.703
93 | N#CCCN(Cc1cccnc1)C(=O)c1ccc(OCC2CC2)cc1 | 6.663
